From PubChem BioAssay AID1159580 (chemical genetic matrix, 2015)
About 2,000 (36%) of roughly 5,500 compounds were called active. About 18% were inconclusive and are not listed. Rule as the data show it: active = normalized growth mostly below about 0.91 (no sharp cut-off); inconclusive = no clear call, values can overlap the other calls; inactive = mostly above about 0.92. The list shows a part of the results.

Assay: chemical genetic growth profiling, strain panel (AID 1159580);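 also: tested at 20 µM; growth read once vehicle control cultures reached saturation at 30 °C; 1 = growth at the plate median or of vehicle wells; lower values mean less growth of the strain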
Details: S. cerevisiae deletion strains, growth OD
[1] = locus YDR150W, strain NUM1, stronger effect = lower value
[2] = locus YGR078C, strain PAC10, stronger effect = lower value
[3] = locus YMR263W, strain SAP30, stronger effect = lower value
[4] = locus YNL322C, strain KRE1, stronger effect = lower value
[5] = locus YPL241C, strain CIN2, stronger effect = lower value

Measured: normalized growth

COc1ccc(S(=O)(=O)Nc2cc(C)c(C)cc2[N+](=O)[O-])c(OC)c1
inactive: locus YAL013W, strain DEP1, stronger effect = lower value 1.01 | locus YBR229C, strain ROT2, stronger effect = lower value 1 | locus YCL061C, strain MRC1, stronger effect = lower value 1 | locus YDL101C, strain DUN1, stronger effect = lower value 1.01 | [1] 0.885 | locus YEL061C, strain CIN8, stronger effect = lower value 1.01 | [2] 0.995 | locus YGR229C, strain SMI1, stronger effect = lower value 1.01 | locus YHR030C, strain SLT2, stronger effect = lower value 0.991 | locus YHR087W, strain rtc3, stronger effect = lower value 1 | locus YJR043C, strain POL32, stronger effect = lower value 1 | locus YJR075W, strain HOC1, stronger effect = lower value 1.01 | locus YKL190W, strain CNB1, stronger effect = lower value 1.02 | locus YLR039C, strain RIC1, stronger effect = lower value 0.968 | locus YLR058C, strain SHM2 (second series), stronger effect = lower value 1 | locus YLR085C, strain ARP6, stronger effect = lower value 1.04 | locus YLR262C, strain YPT6, stronger effect = lower value 0.967 | locus YML094W, strain GIM5, stronger effect = lower value 0.983 | locus YMR219W, strain ESC1, stronger effect = lower value 0.999 | [3] 0.973 | locus YNL128W, strain TEP1, stronger effect = lower value 1.02 | locus YNL153C, strain GIM3, stronger effect = lower value 1.02 | locus YNL298W, strain CLA4 (second series), stronger effect = lower value 1.04 | [4] 0.989 | locus YNR030W, strain Alg12, stronger effect = lower value 0.998 | locus YPL055C, strain LGE1, stronger effect = lower value 0.889 | [5] 1.03 | locus YPR135W, strain CTF4, stronger effect = lower value 0.946

Ic1ccccc1CNC1C2CCN(CC2)C1C(c1ccccc1)c1ccccc1 (configuration not stated)
inactive: locus YAL040C, strain CLN3, stronger effect = lower value 0.998 | locus YCL061C, strain MRC1 (second series), stronger effect = lower value 0.984 | [1] 0.996 | locus YDR363W, strain ESC2, stronger effect = lower value 0.977 | locus YER002W, strain NOP16, stronger effect = lower value 1.05 | [2] 1 | [3] 0.998 | locus YMR307W, strain GAS1, stronger effect = lower value 0.989 | locus YNL175C, strain NOP13, stronger effect = lower value 1.05 | locus YNL197C, strain WHI3, stronger effect = lower value 1.07 | locus YNL224C, strain SQS1, stronger effect = lower value 1.05 | [4] 1 | locus YOR083W, strain WHI5 (second series), stronger effect = lower value 1.05 | [5] 0.998
